Measured values as given in PubChem BioAssay.
Inconclusive results are not listed. Active and inactive are the calls of the source.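 How the source made its calls, unless noted: active means growth inhibition above 25% in both replicates, a cutoff set 3 SD above the mean; inconclusive means above 25% in only one replicate; inactive means the rest.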

Experiments:
[1] = reducers of endogenous Her2 protein level, primary screen, SKBR3 breast tumor cells, AlphaScreen, ATP viability (AID 461;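 active means Her2 level under about 52% in both replicate screens, with viability over 70% of control, limit read from the data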;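 on Her2 level: lower value means less Her2 protein in the cells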;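 on viability: percent of carrier control wells set as 100% viability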); settings: 18-24 h, measured here: SKBR3 viability, ATP luminescence, at 10 µM
[2] = target: Receptor tyrosine-protein kinase erbB-2 (Homo sapiens) (UniProt P04626); assay: as above; settings: 18-24 h, at 10 µM, stronger effect = lower value
Chain of Receptor tyrosine-protein kinase erbB-2 (Homo sapiens) (P04626 whole entry, looked up): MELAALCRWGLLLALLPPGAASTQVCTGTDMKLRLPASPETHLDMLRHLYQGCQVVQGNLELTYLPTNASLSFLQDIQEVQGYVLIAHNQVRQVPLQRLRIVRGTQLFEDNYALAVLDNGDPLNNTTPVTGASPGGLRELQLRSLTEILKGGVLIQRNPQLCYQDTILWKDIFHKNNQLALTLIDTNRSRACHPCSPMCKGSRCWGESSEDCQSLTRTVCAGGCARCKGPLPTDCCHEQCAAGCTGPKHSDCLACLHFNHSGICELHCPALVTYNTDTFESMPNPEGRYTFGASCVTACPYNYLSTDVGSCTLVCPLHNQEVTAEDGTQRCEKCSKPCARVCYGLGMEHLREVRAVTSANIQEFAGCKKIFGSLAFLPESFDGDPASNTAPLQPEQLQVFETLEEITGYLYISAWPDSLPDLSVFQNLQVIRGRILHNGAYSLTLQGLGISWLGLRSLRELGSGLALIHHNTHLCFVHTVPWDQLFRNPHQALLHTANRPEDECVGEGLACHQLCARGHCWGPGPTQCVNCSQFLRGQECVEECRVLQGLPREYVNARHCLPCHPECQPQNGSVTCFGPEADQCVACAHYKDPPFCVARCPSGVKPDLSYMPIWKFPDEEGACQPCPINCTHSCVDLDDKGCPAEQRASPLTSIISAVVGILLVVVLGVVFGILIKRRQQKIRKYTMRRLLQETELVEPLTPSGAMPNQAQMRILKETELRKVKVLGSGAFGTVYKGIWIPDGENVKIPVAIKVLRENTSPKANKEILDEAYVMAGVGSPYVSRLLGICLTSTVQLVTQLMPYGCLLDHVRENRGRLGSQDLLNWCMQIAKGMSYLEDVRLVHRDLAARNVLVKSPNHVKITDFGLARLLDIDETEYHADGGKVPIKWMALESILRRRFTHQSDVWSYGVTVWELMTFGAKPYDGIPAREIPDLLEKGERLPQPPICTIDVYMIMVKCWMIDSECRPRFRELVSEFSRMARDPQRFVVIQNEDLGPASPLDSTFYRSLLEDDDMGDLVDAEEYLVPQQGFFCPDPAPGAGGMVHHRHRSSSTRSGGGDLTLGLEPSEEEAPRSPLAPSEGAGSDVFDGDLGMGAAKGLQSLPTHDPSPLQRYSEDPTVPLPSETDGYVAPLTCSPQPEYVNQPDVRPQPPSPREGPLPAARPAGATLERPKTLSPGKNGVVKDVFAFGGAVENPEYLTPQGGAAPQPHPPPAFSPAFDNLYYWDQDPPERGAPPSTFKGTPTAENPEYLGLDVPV

[3] = SK-BR-3 cell growth inhibitors, pilot screen, 24 h, human (AID 572;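 active means viability at or below 10% of carrier control in both of two separate runs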;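 further: compound exposure lasted between 18 and 24 h rather than exactly 24 h; 100% = carrier-treated control wells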); settings: SK-BR-3 viability, CellTiter-Glo luminescence, at 10 µM, stronger effect = lower value
[4] = HUVEC growth inhibition – cell-based, human, primary screen (AID 575;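 active means viability at or below 30% in both replicate assays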;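 further: 100% = median of untreated cell wells with 0.1% DMSO on each plate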); settings: HUVEC proliferation, CellTiter-Glo luminescence, 72 h; at 10 µM; stronger effect = lower value
[5] = growth inhibitors of H69AR lung tumor, primary screen, human, duplicate replicates (AID 580;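 active means viability at or under a set limit in both replicates, limit being median viability minus 3 SD, cut at about 48% in these data, passing the limit was not always enough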;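 further: 100% = mean luminescence of untreated wells and 0% = no signal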); settings: H69AR lung tumor cells viability, ATP luminescence, 72 h; at 10 µM; stronger effect = lower value
[6] = reversal of MRP1-mediated doxorubicin resistance, pilot screen, H69AR cells, doxorubicin co-treatment (AID 601;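 active means viability loss from added drug above about 55%, and viability with drug at most 40%, in both replicates, limit read from the data, passing the limit was not always enough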); settings: CellTiter-Glo, 72 h, at 10 µM; for differential viability (reversal): stronger effect = higher value
[7] = 384-well plate pilot, post-Golgi transport modulator project, inhibition of yeast transport mutant growth (AID 636; in the data active means inhibition above about 31%); settings: absorbance 615 nm, about 18 h, stronger effect = higher value
[8] = growth suppression of yeast trafficking mutant, preliminary HTS, modulators of trafficking downstream of Golgi apparatus project, 1536-format plate, OD 615 nm (AID 637; in the data active means inhibition above about 30%); settings: yeast transport mutant growth, absorbance 615 nm, 18 h; stronger effect = higher value
[9] = OD615 S. cerevisiae growth inhibition, permissive medium, pilot counter-assay, permissive growth control for S. cerevisiae lifespan shortening project (AID 705); settings: OD615, 24 h, at 10 µM, stronger effect = higher value
[10] = Restrictive medium S. cerevisiae growth inhibition, OD615, pilot screen of yeast lifespan reduction project, restrictive growth control (AID 706;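 active means growth inhibition above a set limit, 3 SD over mean compound inhibition, in both replicates, cut at about 43% in these data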;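 further: modified DeaD lifespan yeast strain shifted to restrictive glucose medium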); settings: OD615, 48 h, at 10 µM, stronger effect = higher value
[11] = viability gain of MRP-1-high H69AR cells under doxorubicin, pilot screen, MRP-1 activator project, CellTiter-Glo, duplicate (AID 807;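 active means viability increase at or above a cutoff of the median across tested compounds plus 3 SD, cut at about 8.5% in these data, passing the limit was not always enough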;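 further: compound pretreatment 18-22 h then 72 h combined with doxorubicin; 0% = doxorubicin alone and 100% = vehicle without doxorubicin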); settings: H69AR viability with doxorubicin, CellTiter-Glo luminescence; at 10 µM; stronger effect = higher value
[12] = growth suppression of beta-catenin knockout HCT116, pilot screen, human colon tumor cells (AID 823;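 active means cell viability at or below a set limit in both duplicate runs, the limit being the all-compound median minus 4 SD, cut at about 23% in these data, passing the limit was not always enough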;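 further: 0% = wells killed by 20 µM Hyamine and 100% = untreated DMSO cell wells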); settings: CellTiter-Glo, 60 h, at 10 µM, stronger effect = lower value
[13] = growth suppression of PTEN-deleted HCT116, pilot screen, cell-based, HCT116 clonal line, CellTiter-Glo (AID 824;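 active means viability at or below 27.92% in each of two runs, the all-compound median minus 4 SD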;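 further: 0% = 20 µM Hyamine control and 100% = vehicle cell control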); settings: 60 h, at 10 µM, stronger effect = lower value
[14] = inhibitors of the yeast RAM network, pilot screen, dse1pr::URA3 reporter, 5-FOA selection (AID 869;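 active means inhibition over a set limit, the all-compound mean plus 3 SD, in both replicate runs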;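 further: 0% = DMSO wells with no growth and 100% = 10 µM 1-NA-PP1 with full growth; RAM network block rescues cells from 5-FOA so hits raise OD615 growth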); settings: S. cerevisiae dse1pr::URA3 5-FOA growth, OD615, 2 d; at 10 µM; stronger effect = higher value; strain carries analog-sensitive mutant Cbk1 kinase
[15] = RAM signaling pathway blockade in yeast – S. cerevisiae, Pdr1DBD-CYC8 efflux-inhibited sensitized strain, primary screen (AID 1298;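 active means RAM network inhibition above 8.4% in each of two replicates, 3 SD over the compound average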;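 further: 0% = DMSO untreated cells without growth and 100% = 10 µM 1-NA-PP1 full growth; higher means more yeast growth rescued from 5-FOA killing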); settings: S. cerevisiae cbk1-as DSE1-URA3 strain, 5-FOA growth OD615, 2 d; at 50 µM; stronger effect = higher value
[16] = H69AR cells + 2 uM doxorubicin, measured here: viability with 2 uM doxorubicin, stronger effect = lower value
[17] = H69AR cells, compound alone cytotoxicity

Compound	viability [1] [%]	Her2 level [2]	viability [3]	viability [4]	viability [5]	differential viability (reversal) ([6]; H69AR cells + 2 uM doxorubicin)	viability [6, 16] [%]	viability [6, 17] [%]	inhibition [7]	inhibition [8]	growth inhibition [9]	growth inhibition [10]	viability increase [11]	viability [12]	viability [13]	inhibition [14]	RAM network inhibition [15]
COc1ccccc1N(CC(=O)NCc1ccccn1)S(C)(=O)=O	126	105% (inactive)	126% (inactive)	89.2% (inactive)	95.7% (inactive)	4.02% (inactive)	91.6	95.7	-1.3% (inactive)	-1.17% (inactive)	-1.19% (inactive)	-24.7% (inactive)	-3.02% (inactive)	97.3% (inactive)	91.5% (inactive)	0.815% (inactive)	4.8% (inactive)
COc1ccc(C(=O)c2coc3ccc(O)c(CN4CCCCC4)c23)cc1	79.5	106% (inactive)	79.5% (inactive)	66% (inactive)	75.5% (inactive)	-0.2% (inactive)	75.7	75.5	-3.07% (inactive)	5.33% (inactive)	-3.45% (inactive)	-4.88% (inactive)	-4.51% (inactive)	40.5% (inactive)	53.3% (inactive)	0.725% (inactive)	6.6% (inactive)
Cc1ccc(C)c2[nH]c(=O)c(CCNC(=O)c3ccc(S(=O)(=O)N(C)C)cc3)cc12	121	114% (inactive)	121% (inactive)	88.1% (inactive)	82.3% (inactive)	-1.57% (inactive)	83.9	82.3	-4.13% (inactive)	-4% (inactive)	-2.9% (inactive)	-22.2% (inactive)	-4.33% (inactive)	93.2% (inactive)	81.5% (inactive)	2.99% (inactive)	3.23% (inactive)
COC(=O)c1ccccc1NC1c2ccccc2C(=O)N1c1cccnc1 (stereo not drawn)	95	109% (inactive)	95% (inactive)	86.9% (inactive)	84.7% (inactive)	-0.77% (inactive)	85.4	84.7	1.07% (inactive)	0.33% (inactive)	-16.1% (inactive)	3.47% (inactive)	-0.86% (inactive)	94.4% (inactive)	89.8% (inactive)	-1.07% (inactive)	4.8% (inactive)
C=CCn1c(SC(C)C(=O)NC2(C#N)CCCCC2)nnc1-c1ccc(OC)cc1 (stereo not drawn)	90	73.5% (inactive)	90% (inactive)	109% (inactive)	92.2% (inactive)	13.9% (inactive)	78.3	92.2	-7.07% (inactive)	-5.25% (inactive)	-4.51% (inactive)	-9.22% (inactive)	-2.25% (inactive)	90% (inactive)	87.7% (inactive)	1.29% (inactive)	0.47% (inactive)
CCOc1ccc(N(CC(=O)OC)S(=O)(=O)c2ccc(OC)c(OC)c2)cc1	108	122% (inactive)	108% (inactive)	87.2% (inactive)	106% (inactive)	6.15% (inactive)	99.4	106	3.12% (inactive)	-4.83% (inactive)	-11.6% (inactive)	-4.04% (inactive)	-0.96% (inactive)	99.9% (inactive)	106% (inactive)	0.39% (inactive)	2.44% (inactive)
CC(C)c1nnc(NC(=O)C2CCCCC2)s1	98.5	97% (inactive)	98.5% (inactive)	96.5% (inactive)	99.5% (inactive)	5.75% (inactive)	93.8	99.5	-4.13% (inactive)	0.83% (inactive)	-3.55% (inactive)	0.755% (inactive)	-0.65% (inactive)	99.7% (inactive)	97.1% (inactive)	-0.59% (inactive)	-2.03% (inactive)
C=CCNC(=O)CSc1nc2sc(C)c(C)c2c(=O)[nH]1	96.5	95.5% (inactive)	96.5% (inactive)	90.1% (inactive)	78.2% (inactive)	-7.53% (inactive)	85.7	78.2	-3.33% (inactive)	1% (inactive)	-10.2% (inactive)	-4.47% (inactive)	-1.02% (inactive)	110% (inactive)	97.1% (inactive)	3.06% (inactive)	5.1% (inactive)
CCn1cc(C(=O)NCCCOC)c(=O)c2cc(S(=O)(=O)N(C)C)ccc21	92	106% (inactive)	92% (inactive)	89.3% (inactive)	87.6% (inactive)	-23.8% (inactive)	111	87.6	-1.73% (inactive)	-5.33% (inactive)	-8.04% (inactive)	-9.63% (inactive)	-2.52% (inactive)	97.6% (inactive)	94.2% (inactive)	0.395% (inactive)	0.52% (inactive)
Cc1cc(C)n(-c2cc(N3CCOCC3)ncn2)n1	101	90.5% (inactive)	101% (inactive)	93.2% (inactive)	91.7% (inactive)	2.58% (inactive)	89.1	91.7	-3.47% (inactive)	3.67% (inactive)	-3.3% (inactive)	12.9% (inactive)	-1.2% (inactive)	93% (inactive)	93.1% (inactive)	0.035% (inactive)	2.04% (inactive)
CCOc1cccc(OCCCCn2ccnc2)c1	87	75.5% (inactive)	87% (inactive)	97.3% (inactive)	85.4% (inactive)	-3.44% (inactive)	88.8	85.4	3.92% (inactive)	-2.46% (inactive)	-3.35% (inactive)	-16.8% (inactive)	-0.4% (inactive)	49% (inactive)	62.3% (inactive)	2.19% (inactive)	1.84% (inactive)
CC(C)(C)NC(=O)Cn1c(=O)oc2ccc(Cl)cc21	96	104% (inactive)	96% (inactive)	96.5% (inactive)	92.9% (inactive)	28.8% (inactive)	64.1	92.9	-2.4% (inactive)	0.83% (inactive)	5.54% (inactive)	5.01% (inactive)	-4.63% (inactive)	106% (inactive)	100% (inactive)	0.38% (inactive)	7.56% (inactive)
CC1CCN(C(=O)CSc2nnc(Cc3cc(=O)[nH]c(=O)[nH]3)n2-c2ccc(Cl)cc2)CC1	92.5	117% (inactive)	92.5% (inactive)	101% (inactive)	101% (inactive)	2.73% (inactive)	98.2	101	-1.54% (inactive)	-4.17% (inactive)	-17.1% (inactive)	-15.4% (inactive)	-0.15% (inactive)	105% (inactive)	100% (inactive)	-0.375% (inactive)	4.41% (inactive)
O=C(CSc1nc2c(c(=O)n1-c1ccc(F)cc1)SCC2)NCC1CCCO1 (stereo not drawn)	93.5	101% (inactive)	93.5% (inactive)	92.6% (inactive)	105% (inactive)	12% (inactive)	92.6	105	-2.4% (inactive)	-1.61% (inactive)	-8.12% (inactive)	-16.6% (inactive)	-3.46% (inactive)	98.2% (inactive)	90.9% (inactive)	1.46% (inactive)	5.77% (inactive)
CC1(C)Cc2ccccc2C(N)=C1C#N	93.5	111% (inactive)	93.5% (inactive)	87.5% (inactive)	93.7% (inactive)	9.91% (inactive)	83.8	93.7	4.81% (inactive)	-3.11% (inactive)	4.29% (inactive)	-0.06% (inactive)	-0.77% (inactive)	89.9% (inactive)	91.8% (inactive)	0.81% (inactive)	0.69% (inactive)
COc1cc(OC)c2c(c1)OC(c1ccc(OC)c(OC)c1)C(O)C2=O (stereo not drawn)	90.5	79% (inactive)	90.5% (inactive)	112% (inactive)	90.9% (inactive)	12.9% (inactive)	78	90.9	-2.67% (inactive)	0.82% (inactive)	-13.6% (inactive)	-14.9% (inactive)	-1.91% (inactive)	101% (inactive)	100% (inactive)	2.65% (inactive)	2.25% (inactive)
COc1ccc(-n2c(Cc3cccn3C)nnc2SCC(=O)Nc2cccc(Cl)c2)cc1	103	89% (inactive)	103% (inactive)	63.3% (inactive)	85.3% (inactive)	-2.28% (inactive)	87.6	85.3	-2.8% (inactive)	-2.67% (inactive)	4.36% (inactive)	21.3% (inactive)	-1.93% (inactive)	76.5% (inactive)	62.4% (inactive)	0.615% (inactive)	11% (inactive)
COc1ccc(S(=O)(=O)N2Cc3ccccc3CC2C(=O)Nc2ccc(O)cc2)cc1OC (stereo not drawn)	91	106% (inactive)	91% (inactive)	76.3% (inactive)	77.4% (inactive)	1.23% (inactive)	76.2	77.4	-4.27% (inactive)	-0.83% (inactive)	-18.6% (inactive)	-18.4% (inactive)	-4.42% (inactive)	96.6% (inactive)	87.5% (inactive)	1.39% (inactive)	11.6% (inactive)
CN(C)c1oc(-c2ccccc2F)nc1C#N	95	99.5% (inactive)	95% (inactive)	82.3% (inactive)	101% (inactive)	11.8% (inactive)	89.5	101	-2.8% (inactive)	6.56% (inactive)	-11.3% (inactive)	-2.67% (inactive)	-0.62% (inactive)	112% (inactive)	106% (inactive)	0.58% (inactive)	3.09% (inactive)
